ChEMBL document CHEMBL1961873, “Compounds: GSK PKIS; Assays: Nanosyn kinase panel” (2012)

Assays:
[1] = target: Dual specificity protein kinase CLK3 (Homo sapiens) (UniProt P49761); conditions: at 1 µM;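 also: each value is the mean inhibition of CLK3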
[2] = target: Dual specificity tyrosine-phosphorylation-regulated kinase 1A (Homo sapiens) (UniProt Q13627); conditions: at 0.1 µM
[3] = target: Dual specificity tyrosine-phosphorylation-regulated kinase 1A (Homo sapiens) (UniProt Q13627); conditions: at 1 µM
[4] = target: Dual specificity tyrosine-phosphorylation-regulated kinase 1B (Homo sapiens) (UniProt Q9Y463); conditions: at 0.1 µM
Sequence of Dual specificity tyrosine-phosphorylation-regulated kinase 1B (Homo sapiens) (Q9Y463 whole entry, looked up): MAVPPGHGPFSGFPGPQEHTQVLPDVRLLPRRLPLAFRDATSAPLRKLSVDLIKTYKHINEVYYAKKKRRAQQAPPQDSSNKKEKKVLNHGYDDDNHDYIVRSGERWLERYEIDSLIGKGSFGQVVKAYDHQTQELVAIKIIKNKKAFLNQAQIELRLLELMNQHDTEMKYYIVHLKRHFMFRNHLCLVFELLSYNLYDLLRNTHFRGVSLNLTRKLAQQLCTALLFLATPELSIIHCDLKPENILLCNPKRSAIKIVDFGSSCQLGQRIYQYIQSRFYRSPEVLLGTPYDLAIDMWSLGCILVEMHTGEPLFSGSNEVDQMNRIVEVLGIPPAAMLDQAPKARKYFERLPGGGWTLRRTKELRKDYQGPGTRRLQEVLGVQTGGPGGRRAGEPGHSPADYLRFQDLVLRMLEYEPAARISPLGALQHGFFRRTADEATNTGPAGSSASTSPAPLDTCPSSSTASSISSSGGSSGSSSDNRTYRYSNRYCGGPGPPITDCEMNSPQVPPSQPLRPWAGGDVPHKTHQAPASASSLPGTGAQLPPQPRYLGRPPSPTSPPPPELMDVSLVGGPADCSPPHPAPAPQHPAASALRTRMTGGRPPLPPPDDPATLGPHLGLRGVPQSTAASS

[5] = target: Dual specificity tyrosine-phosphorylation-regulated kinase 1B (Homo sapiens) (UniProt Q9Y463); conditions: at 1 µM
[6] = target: T1, Dual specificity tyrosine-phosphorylation-regulated kinase 2 (Homo sapiens) (UniProt Q92630); conditions: at 0.1 µM
T1 sequence (whole entry): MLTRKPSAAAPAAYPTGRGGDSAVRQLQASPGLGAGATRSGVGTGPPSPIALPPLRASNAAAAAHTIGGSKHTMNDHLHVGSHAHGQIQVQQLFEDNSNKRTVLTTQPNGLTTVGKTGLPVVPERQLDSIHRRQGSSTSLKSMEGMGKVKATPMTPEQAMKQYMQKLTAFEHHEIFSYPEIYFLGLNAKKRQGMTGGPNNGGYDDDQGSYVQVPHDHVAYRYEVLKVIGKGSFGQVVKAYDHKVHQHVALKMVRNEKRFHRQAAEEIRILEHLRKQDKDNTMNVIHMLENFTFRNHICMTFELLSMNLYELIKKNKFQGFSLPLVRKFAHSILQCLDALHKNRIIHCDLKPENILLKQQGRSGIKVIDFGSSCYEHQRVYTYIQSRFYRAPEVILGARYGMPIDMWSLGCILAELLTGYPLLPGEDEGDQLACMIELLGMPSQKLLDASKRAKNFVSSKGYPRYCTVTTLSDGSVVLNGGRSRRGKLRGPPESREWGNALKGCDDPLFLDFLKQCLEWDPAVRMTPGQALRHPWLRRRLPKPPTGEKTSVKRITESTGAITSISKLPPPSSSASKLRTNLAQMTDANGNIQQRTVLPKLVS

[7] = target: T1, Dual specificity tyrosine-phosphorylation-regulated kinase 2 (Homo sapiens); conditions: at 1 µM
[8] = target: Glycogen synthase kinase-3 alpha (Homo sapiens) (UniProt P49840); conditions: at 0.1 µM
Sequence of Glycogen synthase kinase-3 alpha (Homo sapiens) (P49840 2-483 limits assumed): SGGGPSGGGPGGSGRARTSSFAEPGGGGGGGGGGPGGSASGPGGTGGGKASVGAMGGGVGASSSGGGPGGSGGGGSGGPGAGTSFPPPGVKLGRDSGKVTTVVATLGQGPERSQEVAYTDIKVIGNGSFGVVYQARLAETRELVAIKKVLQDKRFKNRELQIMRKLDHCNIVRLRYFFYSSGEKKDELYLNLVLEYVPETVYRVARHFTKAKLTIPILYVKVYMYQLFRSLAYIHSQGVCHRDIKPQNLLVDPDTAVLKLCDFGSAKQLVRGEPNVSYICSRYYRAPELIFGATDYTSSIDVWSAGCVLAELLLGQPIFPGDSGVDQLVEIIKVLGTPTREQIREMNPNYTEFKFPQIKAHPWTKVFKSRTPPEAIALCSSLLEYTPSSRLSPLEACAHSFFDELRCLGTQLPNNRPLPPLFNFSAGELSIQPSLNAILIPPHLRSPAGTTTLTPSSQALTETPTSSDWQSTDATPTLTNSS

[9] = target: Glycogen synthase kinase-3 alpha (Homo sapiens) (UniProt P49840); conditions: at 1 µM
[10] = target: Glycogen synthase kinase-3 beta (Homo sapiens) (UniProt P49841); conditions: at 0.1 µM
Sequence of Glycogen synthase kinase-3 beta (Homo sapiens) (P49841 whole entry, looked up): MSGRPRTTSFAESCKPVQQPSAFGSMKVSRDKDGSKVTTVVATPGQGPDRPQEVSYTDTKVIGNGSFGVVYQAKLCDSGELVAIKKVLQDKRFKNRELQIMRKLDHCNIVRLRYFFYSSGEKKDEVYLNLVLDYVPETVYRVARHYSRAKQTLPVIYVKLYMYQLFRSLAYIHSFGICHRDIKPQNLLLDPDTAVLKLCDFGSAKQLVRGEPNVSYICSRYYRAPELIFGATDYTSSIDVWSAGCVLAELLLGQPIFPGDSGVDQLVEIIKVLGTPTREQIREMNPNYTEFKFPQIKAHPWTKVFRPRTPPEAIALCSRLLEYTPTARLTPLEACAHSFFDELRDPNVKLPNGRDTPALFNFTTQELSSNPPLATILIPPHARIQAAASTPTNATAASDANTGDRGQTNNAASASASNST

[11] = target: Glycogen synthase kinase-3 beta (Homo sapiens) (UniProt P49841); conditions: at 1 µM
[12] = target: Homeodomain-interacting protein kinase 1 (Homo sapiens) (UniProt Q86Z02); conditions: at 0.1 µM
Sequence of Homeodomain-interacting protein kinase 1 (Homo sapiens) (Q86Z02 whole entry, looked up): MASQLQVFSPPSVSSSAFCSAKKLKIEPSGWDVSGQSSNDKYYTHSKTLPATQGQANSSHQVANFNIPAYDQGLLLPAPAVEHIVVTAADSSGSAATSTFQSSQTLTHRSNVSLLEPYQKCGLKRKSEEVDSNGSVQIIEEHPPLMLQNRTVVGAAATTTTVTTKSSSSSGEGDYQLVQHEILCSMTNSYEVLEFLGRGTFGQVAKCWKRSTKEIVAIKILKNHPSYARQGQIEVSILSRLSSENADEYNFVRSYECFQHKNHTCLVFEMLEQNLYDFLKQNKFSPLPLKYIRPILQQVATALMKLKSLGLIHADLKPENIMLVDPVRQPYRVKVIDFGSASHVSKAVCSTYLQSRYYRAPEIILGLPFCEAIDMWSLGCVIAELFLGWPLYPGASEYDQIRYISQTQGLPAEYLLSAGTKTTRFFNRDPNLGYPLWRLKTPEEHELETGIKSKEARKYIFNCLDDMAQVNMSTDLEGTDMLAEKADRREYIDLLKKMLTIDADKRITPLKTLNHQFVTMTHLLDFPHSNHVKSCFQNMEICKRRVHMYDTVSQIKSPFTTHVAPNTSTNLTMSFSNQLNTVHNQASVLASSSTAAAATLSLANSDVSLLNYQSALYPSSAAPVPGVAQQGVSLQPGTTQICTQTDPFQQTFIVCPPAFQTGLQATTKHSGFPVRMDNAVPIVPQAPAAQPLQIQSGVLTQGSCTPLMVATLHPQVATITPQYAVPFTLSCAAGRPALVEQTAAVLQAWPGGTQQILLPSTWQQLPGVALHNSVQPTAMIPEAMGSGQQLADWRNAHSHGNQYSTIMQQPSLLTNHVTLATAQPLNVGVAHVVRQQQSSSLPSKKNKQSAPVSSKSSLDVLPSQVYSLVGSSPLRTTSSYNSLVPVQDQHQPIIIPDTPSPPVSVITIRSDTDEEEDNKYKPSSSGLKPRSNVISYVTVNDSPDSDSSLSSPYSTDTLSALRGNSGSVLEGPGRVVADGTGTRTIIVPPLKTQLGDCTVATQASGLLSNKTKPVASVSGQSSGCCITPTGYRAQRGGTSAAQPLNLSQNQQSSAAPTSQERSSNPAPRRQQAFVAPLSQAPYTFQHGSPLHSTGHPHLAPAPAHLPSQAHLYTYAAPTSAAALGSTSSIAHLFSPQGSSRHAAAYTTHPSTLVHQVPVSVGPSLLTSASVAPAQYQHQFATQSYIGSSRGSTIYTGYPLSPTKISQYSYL

[13] = target: Homeodomain-interacting protein kinase 1 (Homo sapiens) (UniProt Q86Z02); conditions: at 1 µM
[14] = target: T2, Homeodomain-interacting protein kinase 4 (Homo sapiens) (UniProt Q8NE63); conditions: at 0.1 µM
T2 sequence (whole entry): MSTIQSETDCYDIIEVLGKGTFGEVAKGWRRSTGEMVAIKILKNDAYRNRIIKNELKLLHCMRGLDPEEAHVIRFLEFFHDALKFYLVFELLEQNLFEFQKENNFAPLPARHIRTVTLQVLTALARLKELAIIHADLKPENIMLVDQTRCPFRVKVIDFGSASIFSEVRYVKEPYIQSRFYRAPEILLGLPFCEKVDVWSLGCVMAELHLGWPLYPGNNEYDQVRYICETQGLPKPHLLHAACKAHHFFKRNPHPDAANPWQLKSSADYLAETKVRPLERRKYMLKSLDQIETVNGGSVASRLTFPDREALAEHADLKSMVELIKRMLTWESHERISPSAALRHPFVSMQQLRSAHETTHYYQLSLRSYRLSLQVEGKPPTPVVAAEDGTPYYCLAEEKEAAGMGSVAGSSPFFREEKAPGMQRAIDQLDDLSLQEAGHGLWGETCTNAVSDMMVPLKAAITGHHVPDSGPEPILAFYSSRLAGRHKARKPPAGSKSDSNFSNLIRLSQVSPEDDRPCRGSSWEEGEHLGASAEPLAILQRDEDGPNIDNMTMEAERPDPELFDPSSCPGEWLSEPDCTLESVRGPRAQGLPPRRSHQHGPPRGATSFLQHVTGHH

[15] = target: T2, Homeodomain-interacting protein kinase 4 (Homo sapiens); conditions: at 1 µM
[16] = target: Mitogen-activated protein kinase 9 (Homo sapiens) (UniProt P45984); conditions: at 0.1 µM
Sequence of Mitogen-activated protein kinase 9 (Homo sapiens) (P45984 whole entry, looked up): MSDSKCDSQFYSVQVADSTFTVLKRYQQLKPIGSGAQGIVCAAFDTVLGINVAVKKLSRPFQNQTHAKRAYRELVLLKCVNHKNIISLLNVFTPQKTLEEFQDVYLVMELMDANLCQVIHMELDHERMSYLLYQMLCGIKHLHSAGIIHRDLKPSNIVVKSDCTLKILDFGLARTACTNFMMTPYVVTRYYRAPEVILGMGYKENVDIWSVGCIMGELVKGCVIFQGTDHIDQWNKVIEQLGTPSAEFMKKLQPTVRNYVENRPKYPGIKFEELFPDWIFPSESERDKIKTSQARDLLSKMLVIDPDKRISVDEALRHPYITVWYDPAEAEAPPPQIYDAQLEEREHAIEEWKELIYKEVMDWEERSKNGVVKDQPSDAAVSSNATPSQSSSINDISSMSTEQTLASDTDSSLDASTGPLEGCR

[17] = target: Mitogen-activated protein kinase 9 (Homo sapiens) (UniProt P45984); conditions: at 1 µM
[18] = target: Mitogen-activated protein kinase 1 (Homo sapiens) (UniProt P28482); conditions: at 0.1 µM
Sequence of Mitogen-activated protein kinase 1 (Homo sapiens) (P28482 whole entry): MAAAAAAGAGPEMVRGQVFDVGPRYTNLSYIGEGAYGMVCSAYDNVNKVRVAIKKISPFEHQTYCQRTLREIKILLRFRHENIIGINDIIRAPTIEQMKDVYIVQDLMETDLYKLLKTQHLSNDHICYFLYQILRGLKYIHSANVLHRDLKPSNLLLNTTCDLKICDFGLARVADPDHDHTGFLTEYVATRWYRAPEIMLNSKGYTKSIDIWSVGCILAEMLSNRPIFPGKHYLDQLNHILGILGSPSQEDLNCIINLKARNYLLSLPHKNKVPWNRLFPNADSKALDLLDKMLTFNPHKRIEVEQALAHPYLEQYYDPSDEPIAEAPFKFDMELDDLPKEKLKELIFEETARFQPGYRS

[19] = target: Mitogen-activated protein kinase 1 (Homo sapiens) (UniProt P28482); conditions: at 1 µM
[20] = target: Mitogen-activated protein kinase 3 (Homo sapiens) (UniProt P27361); conditions: at 0.1 µM;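 also: each value is a mean inhibition figure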
Sequence of Mitogen-activated protein kinase 3 (Homo sapiens) (P27361 whole entry): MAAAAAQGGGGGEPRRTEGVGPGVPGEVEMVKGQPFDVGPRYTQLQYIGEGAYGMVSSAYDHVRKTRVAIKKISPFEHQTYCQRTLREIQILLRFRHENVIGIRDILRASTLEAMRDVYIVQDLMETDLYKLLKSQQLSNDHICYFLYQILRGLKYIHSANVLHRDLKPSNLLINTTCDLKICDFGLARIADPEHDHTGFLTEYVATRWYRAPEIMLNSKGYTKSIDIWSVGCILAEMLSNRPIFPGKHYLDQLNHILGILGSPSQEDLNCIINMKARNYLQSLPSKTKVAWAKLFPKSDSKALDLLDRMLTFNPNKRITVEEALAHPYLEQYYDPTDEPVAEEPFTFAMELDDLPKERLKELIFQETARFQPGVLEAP

Sequence of Dual specificity protein kinase CLK3 (Homo sapiens) (P49761 whole entry, looked up): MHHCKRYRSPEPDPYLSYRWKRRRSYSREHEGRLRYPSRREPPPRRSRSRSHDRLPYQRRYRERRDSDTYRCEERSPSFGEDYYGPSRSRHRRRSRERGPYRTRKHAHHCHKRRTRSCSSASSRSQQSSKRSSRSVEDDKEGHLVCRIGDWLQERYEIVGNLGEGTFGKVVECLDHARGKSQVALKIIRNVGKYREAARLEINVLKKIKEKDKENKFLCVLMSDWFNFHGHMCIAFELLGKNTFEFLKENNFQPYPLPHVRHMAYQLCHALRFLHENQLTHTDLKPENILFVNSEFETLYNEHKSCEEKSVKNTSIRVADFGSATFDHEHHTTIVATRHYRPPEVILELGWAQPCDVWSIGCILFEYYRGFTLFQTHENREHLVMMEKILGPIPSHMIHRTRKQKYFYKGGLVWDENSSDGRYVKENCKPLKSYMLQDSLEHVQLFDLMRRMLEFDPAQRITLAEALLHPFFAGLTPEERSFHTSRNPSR

Row | Structure (SMILES) | inhibition [1] [%] | inhibition [2] [%] | inhibition [3] [%] | inhibition [4] [%] | inhibition [5] [%] | inhibition [6] [%] | inhibition [7] [%] | inhibition [8] [%] | inhibition [9] [%] | inhibition [10] [%] | inhibition [11] [%] | inhibition [12] [%] | inhibition [13] [%] | inhibition [14] [%] | inhibition [15] [%] | inhibition [16] [%] | inhibition [17] [%] | inhibition [18] [%] | inhibition [19] [%] | inhibition [20] [%]
1 | CNC(=O)c1cccc(C#Cc2cncnc2Nc2ccc(OCc3cccc(F)c3)c(Cl)c2)c1 | -0.52 | -0.33 | 1.36 | 0.13 | 1 | 0.97 | 1.82 | 1.09 | 3.8 | 0.4 | 6.56 | 1.69 | 4.07 | 1.01 | 4.65 | -2.46 | 1.25 | 1.53 | 0.6 | 2.46
2 | O=S(=O)(CCNCc1ccc(-c2ccc3ncnc(Nc4ccc(OCc5cccc(F)c5)c(Cl)c4)c3c2)o1)c1ccccc1 | -0.68 | 3.49 | 5.29 | -0.71 | 0.19 | 3.86 | 2.88 | 3.49 | 4.1 | 2.66 | 2.57 | 0.47 | 4.11 | 3.74 | 5.4 | 5.87 | 5.2 | 7.56 | 8.99 | 6.61
3 | CN1CCC(n2cnc(-c3ccc(F)cc3)c2-c2ccnc(Nc3ccccc3)n2)CC1 | 0.59 | 1.28 | 2.82 | 0.22 | 0.48 | 1.36 | 3.27 | 3.08 | 12.7 | 4.95 | 34.3 | 2.6 | 0.41 | 0.08 | 7.29 | 28 | 74.7 | 2.4 | 5.02 | 3.96
4 | Nc1nc(-c2ccc(F)cc2)c(-c2ccc3ncccc3n2)s1 | 6.28 | 8.98 | 37.4 | 3.54 | 19.8 | 3.22 | 5.03 | 12.1 | 20.8 | 11 | 19.6 | 4.79 | 13.9 | 4.95 | 11 | 6.33 | 25.3 | 4.29 | 5.05 | 3.56
5 | COc1cc(/C=N/Nc2ncnc3[nH]ncc23)ccc1O | 13.2 | 12.5 | 45.1 | 6.29 | 31.6 | 7.46 | 44.8 | 9.63 | 41.7 | 7 | 24.5 | 9.37 | 39.4 | 5.91 | 23 | 1.89 | 5.5 | 3.68 | 4.72 | 2.18
6 | CN(C)CCOc1ccc(-c2nc(-c3ccncc3)c(-c3ccc4c(c3)CC/C4=N\O)[nH]2)cc1 | 3.66 | 4.17 | 8.33 | 2.86 | 5.07 | 2.04 | 4.1 | 5.08 | 9.93 | 4.7 | 9.68 | 6 | 17.8 | 3.76 | 8.61 | -0.13 | 6.51 | 3.96 | 2.88 | 1.97
7 | Nc1nc(-c2cccc(Cl)c2)c(-c2ccc3ncccc3n2)s1 | 3.8 | 6.62 | 31.8 | -0.12 | 12.7 | 3.16 | 5.31 | 3.74 | 11.2 | 2.21 | 7.52 | 2.34 | 6.93 | 2.76 | 13.9 | 5.19 | 13.9 | 6.28 | 6.55 | 5.26
8 | COc1ccc(CNC(=O)c2ccc(-c3cc(-c4nnc(C)o4)ccc3C)cc2)cc1 | 2.16 | 1.08 | 1.05 | 1.53 | 2.22 | 0.27 | 1.42 | 5.61 | 17.9 | 5.31 | 13.6 | 5.43 | 5.55 | 7.2 | 9.71 | -0.3 | 2.51 | 4.56 | -9.41 | 1.8
9 | O=C(O[C@H]1CN[C@H](C#Cc2cc3ncnc(Nc4ccc(Cc5ccccc5)cc4)c3s2)C1)N1CCOCC1 | 0.23 | 1.9 | -0.14 | 1.3 | 2.47 | 2.26 | 0.33 | 2.45 | 3.62 | 0.78 | 2.73 | -2.13 | 0.97 | 0.04 | -1.93 | -0.66 | -0.45 | 3.25 | 3.25 | 2.66
10 | COc1ccc(-c2cc3c(N)ncnc3o2)cc1 | 11.4 | 4.26 | 22.7 | 5.2 | 12 | 0.06 | 18.5 | 5.87 | 7.92 | 5.53 | 8 | 0 | 5.4 | 2.36 | 16.5 | -0.62 | -0.18 | 1 | 0.69 | -1.53
11 | COC(=O)Nc1nc2ccc(S(=O)(=O)c3ccc(NC(=O)Nc4cc(C(F)(F)F)ccc4F)cc3)cc2[nH]1 | 0.84 | 1.81 | 3.41 | 0.89 | 0.66 | 2.74 | 3.12 | 2.8 | 7.37 | 0.8 | 7.61 | -0.95 | 0.3 | -0.96 | 1.06 | 3.14 | 3.4 | 1.4 | 2.17 | 3
12 | O=C(Nc1n[nH]c2cc(-c3ccc(F)cc3)ccc12)C1CC1 | 1.03 | 3.64 | 11 | 1.08 | 7.73 | 2.57 | 2.75 | 3.8 | 14.7 | 2.61 | 14.9 | -2.89 | 2.09 | 0.01 | 1.78 | 2.97 | 3.68 | 1.79 | 4.65 | 1.72
13 | Fc1ccc(-c2cc(-c3c[nH]nc3-c3ccccn3)ccn2)cc1 | 0.54 | 2.96 | 5.69 | -1.65 | -0.27 | 3.36 | 4.06 | 2.14 | 2.16 | 1.39 | 2.88 | 1.57 | 0.95 | 1.68 | 4.16 | 3.65 | 11.3 | 6.73 | 5.51 | 6.42
